# Results as given in PubChem BioAssay (EPA / NIEHS).
# The source made the active and inactive calls. Rule for the calls: active = hit-call score of the fitted dose curve at least 0.9, where 1 is the maximum; inactive = score below 0.9.
# Tests used:
# Settings in all cases: mRNA level, 48 h; actives raise or lower the signal
# [1] = read-out: Fatty Acid-Binding Protein 1 (FABP1), FABP1 (gene 2168); assay: LTEA_HepaRG_FABP1: Life Technologies and Expression Analysis (LTEA) Assay for Fatty Acid-Binding Protein 1 (FABP1) using HepaRG (AID 2283494)
# Procedure, shortened: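 Differentiated human HepaRG cells were exposed in duplicate for 48 h in serum-free induction medium to 8-point half-log concentration series topping at 100 uM in 0.5% DMSO. FABP1 mRNA measured by TaqMan qRT-PCR, normalized to ACTB/GAPDH/POLR2A; bidirectional fit versus DMSO.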
# [2] = read-out: Cytochrome P450 4A22 (Homo sapiens) (UniProt Q5TCH4); assay: LTEA_HepaRG_CYP4A22: Life Technologies and Expression Analysis (LTEA) Assay for Cytochrome P450 4A22 (CYP4A22) using HepaRG (AID 2283495)
# Procedure, shortened: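 Differentiated HepaRG cells in serum-free induction medium exposed 48 h in duplicate to eight half-log concentrations up to 100 uM in 0.5% DMSO. CYP4A22 mRNA quantified by TaqMan qRT-PCR, normalized to ACTB, GAPDH and POLR2A; bidirectional fit versus DMSO.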
# [3] = read-out: Glutathione S-Transferase (GSTA2), GSTA2 (gene 2939); assay: LTEA_HepaRG_GSTA2: Life Technologies and Expression Analysis (LTEA) Assay for Glutathione S-Transferase (GSTA2) using HepaRG (AID 2283497)
# Procedure, shortened: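 Human HepaRG cells, plated 48 h, then exposed in serum-free induction medium for 48 h to eight half-log concentrations up to 100 uM in 0.5% DMSO, duplicate. GSTA2 mRNA by qRT-PCR, normalized to ACTB/GAPDH/POLR2A; bidirectional fit versus DMSO.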
# [4] = read-out: Glutamate-cysteine ligase catalytic (GCLC), GCLC (gene 2729); assay: LTEA_HepaRG_GCLC: Life Technologies and Expression Analysis (LTEA) Assay for Glutamate-cysteine ligase catalytic (GCLC) using HepaRG (AID 2283498)
# Procedure, shortened: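 Differentiated human HepaRG cells, plated 48 h then switched to serum-free induction medium, were exposed in duplicate for 48 h to 8 half-log concentrations topping at 100 uM in 0.5% DMSO. GCLC mRNA was quantified by qRT-PCR against ACTB, GAPDH and POLR2A.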
# [5] = read-out: growth arrest and DNA damage 45 (GADD45G), GADD45G (gene 10912); assay: LTEA_HepaRG_GADD45G: Life Technologies and Expression Analysis (LTEA) Assay for growth arrest and DNA damage 45 (GADD45G) using HepaRG (AID 2283499)
# Procedure, shortened: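 Differentiated human HepaRG cells, 48 h post-plating, exposed 48 h in serum-free induction medium to 8 half-log concentrations (top 100 uM, 0.5% DMSO) in duplicate. GADD45G mRNA measured by Fluidigm TaqMan qRT-PCR, normalized to ACTB, GAPDH, POLR2A; bidirectional fit versus DMSO.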
# [6] = read-out: Glutamate-cysteine ligase regulatory (GCLM), GCLM (gene 2730); assay: LTEA_HepaRG_GCLM: Life Technologies and Expression Analysis (LTEA) Assay for Glutamate-cysteine ligase regulatory (GCLM) using HepaRG (AID 2283500)
# Procedure, shortened: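 Human liver HepaRG cultures receive test chemicals for 48 hours at up to 100 uM in 0.5% DMSO. GCLM expression is measured by qRT-PCR and analysed for increases or decreases against vehicle.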
# [7] = read-out: Glutathione S-transferase M3 (GSTM3), GSTM3 (gene 2947); assay: LTEA_HepaRG_GSTM3: Life Technologies and Expression Analysis (LTEA) Assay for Glutathione S-transferase M3 (GSTM3) using HepaRG (AID 2283501)
# Procedure, shortened: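 Differentiated human HepaRG cells were exposed in duplicate for 48 h in serum-free induction medium, 8 points from 100 uM top in half-log steps, 0.5% DMSO. GSTM3 mRNA was measured by TaqMan qRT-PCR, normalized to ACTB, GAPDH and POLR2A; bidirectional fit versus DMSO.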
# [8] = read-out: Heat shock 70 kDa protein 1 (HSPA1A), gene 3303; assay: LTEA_HepaRG_HSPA1A: Life Technologies and Expression Analysis (LTEA) Assay for Heat shock 70 kDa protein 1 (HSPA1A) using HepaRG (AID 2283502)
# Procedure, shortened: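 HSPA1A induction in human HepaRG liver cells is measured after 48 h of chemical treatment (100 uM maximum, 0.5% DMSO vehicle). Expression comes from qRT-PCR normalized to endogenous controls.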
# [9] = read-out: Hypoxia-inducible factor 1-alpha (Homo sapiens) (UniProt Q16665); assay: LTEA_HepaRG_HIF1A: Life Technologies and Expression Analysis (LTEA) Assay for Hypoxia-inducible factor 1 (HIF1A) Trancription factor using HepaRG (AID 2283503)
# Procedure, shortened: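 HepaRG, 48 h exposure, 8-pt half-log series from 100 uM, 0.5% DMSO vehicle, duplicates. Readout: HIF1A transcript by qRT-PCR (Fluidigm array), housekeeping-normalised. Bidirectional curve fit vs DMSO baseline.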
# [10] = read-out: 3-Hydroxy-3-Methylglutaryl-CoA Synthase 2 (HMGCS2), HMGCS2 (gene 3158); assay: LTEA_HepaRG_HMGCS2: Life Technologies and Expression Analysis (LTEA) Assay for 3-Hydroxy-3-Methylglutaryl-CoA Synthase 2 (HMGCS2) using HepaRG (AID 2283504)
# Procedure, shortened: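 Human HepaRG cells in serum-free induction medium were exposed in duplicate for 48 h to 8-point half-log series from 100 uM top in 0.5% DMSO. HMGCS2 mRNA measured by TaqMan qRT-PCR, normalised to ACTB, GAPDH, POLR2A; bidirectional fit versus DMSO.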
# [11] = read-out: HGF (gene 3082); assay: LTEA_HepaRG_HGF: Life Technologies and Expression Analysis (LTEA) Assay for Hepatocyte Growth Facto (HGF) using HepaRG (AID 2283505)
# Procedure, shortened: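 Differentiated HepaRG cells in serum-free induction medium exposed 48 h in duplicate, 8 half-log concentrations from 100 uM in 0.5% DMSO. HGF mRNA by qRT-PCR, normalised to ACTB, GAPDH, POLR2A; bidirectional fitting.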
# [12] = read-out: Insulin Like Growth Factor 1 (IGF1), IGF1 (gene 3479); assay: LTEA_HepaRG_IGF1: Life Technologies and Expression Analysis (LTEA) Assay for Insulin Like Growth Factor 1 (IGF1) using HepaRG (AID 2283506)
# Procedure, shortened: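 Using human HepaRG liver cells, IGF1 transcript induction or suppression is measured 48 h after dosing across eight concentrations capped at 100 uM. Values derive from bidirectional concentration-response fitting with DMSO as baseline.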
# [13] = read-out: Intercellular Adhesion Molecule 1 (ICAM1), ICAM1 (gene 3383); assay: LTEA_HepaRG_ICAM1: Life Technologies and Expression Analysis (LTEA) Assay for Intercellular Adhesion Molecule 1 (ICAM1) using HepaRG (AID 2283507)
# Procedure, shortened: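 Differentiated human HepaRG cells in serum-free induction medium exposed 48 h in duplicate to 8 half-log concentrations (top 100 uM, 0.5% DMSO). ICAM1 mRNA quantified by TaqMan qRT-PCR, normalized to ACTB, GAPDH and POLR2A; bidirectional fitting versus DMSO.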
# [14] = read-out: Insulin-like growth factor-binding protein 1 (IGFBP1), IGFBP1 (gene 3484); assay: LTEA_HepaRG_IGFBP1: Life Technologies and Expression Analysis (LTEA) Assay for Insulin-like growth factor-binding protein 1 (IGFBP1) using HepaRG (AID 2283508)
# Procedure, shortened: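 HepaRG cells, plated 48 h then switched to serum-free induction medium, exposed in duplicate for 48 h to 8-point half-log series from 100 uM in 0.5% DMSO. mRNA measured by qRT-PCR, normalized to ACTB/GAPDH/POLR2A; bidirectional fit versus DMSO.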
# [15] = read-out: Interleukin 6 (IL6), IL6 (gene 3569); assay: LTEA_HepaRG_IL6: Life Technologies and Expression Analysis (LTEA) Assay for Interleukin 6 (IL6) using HepaRG (AID 2283509)
# Procedure, shortened: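 Differentiated human HepaRG cells, plated 48 h then switched to serum-free induction medium, were exposed in duplicate for 48 h to eight half-log concentrations up to 100 uM in 0.5% DMSO. IL6 mRNA measured by qRT-PCR, normalized to ACTB/GAPDH/POLR2A.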
# [16] = read-out: Interleukin 6 Receptor (IL6R), IL6R (gene 3570); assay: LTEA_HepaRG_IL6R: Life Technologies and Expression Analysis (LTEA) Assay for Interleukin 6 Receptor (IL6R) using HepaRG (AID 2283510);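 for AC50: TaqMan qRT-PCR signal normalized to ACTB GAPDH and POLR2A housekeeping genes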
# Procedure, shortened: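 Concentration-response in human liver HepaRG cells: eight concentrations from 100 uM downward by half-logs, 48 h exposure, 0.5% DMSO vehicle. IL6R mRNA change measured by qRT-PCR and fitted in both directions relative to vehicle.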
# [17] = read-out: Potassium channel subfamily K member 1 (KCNK1), KCNK1 (gene 3775); assay: LTEA_HepaRG_KCNK1: Life Technologies and Expression Analysis (LTEA) Assay for Potassium channel subfamily K member 1 (KCNK1) using HepaRG (AID 2283511)
# Procedure, shortened: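 Differentiated human HepaRG cells in serum-free induction medium were exposed in duplicate for 48 h to 8 half-log concentrations up to 100 uM in 0.5% DMSO. KCNK1 mRNA was measured by TaqMan qRT-PCR, normalized to ACTB, GAPDH and POLR2A, and fitted bidirectionally versus DMSO.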
# [18] = read-out: Keratin 19 (KRT19), KRT19 (gene 3880); assay: LTEA_HepaRG_KRT19: Life Technologies and Expression Analysis (LTEA) Assay for Keratin 19 (KRT19) using HepaRG (AID 2283512)
# Procedure, shortened: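 Differentiated HepaRG cells in serum-free induction medium, exposed 48 h in duplicate to 8 half-log concentrations up to 100 uM in 0.5% DMSO. KRT19 mRNA by qRT-PCR, normalized to ACTB, GAPDH, POLR2A; bidirectional fit vs DMSO.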
# Hypoxia-inducible factor 1-alpha (Homo sapiens), sequence (Q16665 whole entry, looked up): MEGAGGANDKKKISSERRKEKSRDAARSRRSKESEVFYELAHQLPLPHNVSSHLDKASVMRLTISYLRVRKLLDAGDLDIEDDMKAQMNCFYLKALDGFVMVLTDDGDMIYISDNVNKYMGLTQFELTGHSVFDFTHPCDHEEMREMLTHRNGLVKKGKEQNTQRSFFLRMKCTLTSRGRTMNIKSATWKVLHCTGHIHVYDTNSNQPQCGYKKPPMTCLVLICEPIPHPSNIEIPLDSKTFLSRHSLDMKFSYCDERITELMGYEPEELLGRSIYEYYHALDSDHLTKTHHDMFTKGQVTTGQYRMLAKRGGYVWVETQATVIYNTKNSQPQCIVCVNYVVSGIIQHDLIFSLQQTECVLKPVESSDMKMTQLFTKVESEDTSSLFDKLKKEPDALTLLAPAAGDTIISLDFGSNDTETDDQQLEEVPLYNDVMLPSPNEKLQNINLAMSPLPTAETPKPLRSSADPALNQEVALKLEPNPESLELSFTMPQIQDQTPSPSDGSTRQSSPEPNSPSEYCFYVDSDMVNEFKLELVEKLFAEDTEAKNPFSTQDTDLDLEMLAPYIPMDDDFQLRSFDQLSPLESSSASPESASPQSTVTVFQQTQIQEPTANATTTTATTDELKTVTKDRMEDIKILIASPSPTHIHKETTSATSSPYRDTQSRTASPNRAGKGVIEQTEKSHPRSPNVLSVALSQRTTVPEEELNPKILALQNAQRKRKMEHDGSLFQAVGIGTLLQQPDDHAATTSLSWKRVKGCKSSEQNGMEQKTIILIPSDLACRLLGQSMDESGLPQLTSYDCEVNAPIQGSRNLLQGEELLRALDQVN
smiles,measurement,setting,value
CC(COCC(C)OC(=O)c1ccccc1)OC(=O)c1ccccc1 (stereo not drawn),outcome,[1],inactive
same,outcome,[2],inactive
same,outcome,[3],inactive
same,outcome,[4],inactive
same,outcome,[5],inactive
same,outcome,[6],inactive
same,outcome,[7],inactive
same,outcome,[8],inactive
same,outcome,[9],inactive
same,outcome,[10],inactive
same,outcome,[11],inactive
same,outcome,[12],inactive
same,outcome,[13],inactive
same,outcome,[14],inactive
same,outcome,[15],inactive
same,outcome,[16],inactive
same,outcome,[17],inactive
same,outcome,[18],inactive
CS(=O)(=O)c1ccc([C@@H](C[C@H]2CCC(=O)C2)C(=O)Nc2cnccn2)cc1Cl,outcome,[1],inactive
same,outcome,[3],inactive
same,AC50,[4],1.01 µM (active)
same,outcome,[5],inactive
same,AC50,[6],1.81 µM (active)
same,AC50,[7],17.6 µM (active)
same,AC50,[8],13.4 µM (active)
same,outcome,[9],inactive
same,outcome,[10],inactive
same,AC50,[11],1.71 µM (active)
same,AC50,[12],1.24 µM (active)
same,AC50,[13],1.48 µM (active)
same,AC50,[14],2.29 µM (active)
same,outcome,[15],inactive
same,AC50,[16],16.8 µM (active)
same,AC50,[17],1.4 µM (active)
same,outcome,[18],inactive
CC(C)NCC(O)c1ccc(O)c(O)c1 (stereo not drawn),AC50,[1],0.479 µM (active)
same,outcome,[2],inactive
same,AC50,[3],0.222 µM (active)
same,outcome,[4],inactive
same,outcome,[5],inactive
same,outcome,[6],inactive
same,AC50,[7],0.273 µM (active)
same,AC50,[8],0.116 µM (active)
same,AC50,[10],0.173 µM (active)
same,AC50,[11],0.166 µM (active)
same,outcome,[12],inactive
same,outcome,[14],inactive
same,outcome,[15],inactive
same,AC50,[16],9.92 µM (active)
same,outcome,[17],inactive
same,AC50,[18],0.149 µM (active)
CC1=C(C)S(=O)(=O)CCS1(=O)=O,AC50,[1],88.1 µM (active)
same,AC50,[2],50 µM (active)
same,AC50,[3],90.3 µM (active)
same,AC50,[4],70.6 µM (active)
same,outcome,[5],inactive
same,AC50,[6],0.214 µM (active)
same,outcome,[7],inactive
same,outcome,[8],inactive
same,AC50,[9],77.1 µM (active)
same,outcome,[10],inactive
same,outcome,[11],inactive
same,AC50,[12],50 µM (active)
same,outcome,[14],inactive
same,outcome,[15],inactive
same,outcome,[16],inactive
same,outcome,[17],inactive
same,AC50,[18],76.6 µM (active)
